JMJD2A Tudor: inhibitors of human JMJD2A Tudor domain | AlphaScreen JMJD2A-Tudor / H3K4me3 peptide binding | Potency, µM (series often up to 114 µM), without a hit: at the highest dose activity change, negative = inhibition, most hits filed as inhibitors | O75164 | AID 504339 | 390,000 tested, 4.4% active; also: % is scaled to controls: 0 for no effect and ±100 for the full control effect; nearly all actives have a fitted effect of over 50% in size
BAZ2B inh: inhibitors of human BAZ2B bromodomain | AID 504333 | AlphaScreen BAZ2B-H3K14Ac peptide displacement | 360,000 tested, 4.4% active | Potency, µM (series often up to 114 µM), inactives show at the highest dose activity change, negative = inhibition, hits mostly inhibitors | Q9UIF8; also: % is scaled to controls: 0 for no effect and ±100 for the full control effect; nearly all actives have a fitted effect of over 60% in size
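Protein-peptide AlphaScreen: BAZ2B 50 nM, b-H3K14Ac 50 nM, 1x PBS pH 7.4 + 0.01% Tween-20. Preincubation 30 min RT; cpd 30 min RT (top 110 uM); beads 20 min RT, light-protected.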
G9a block: blocks human histone lysine methyltransferase G9a | Q96KQ7 | G9a H3K9 monomethylation, AlphaScreen, 2 h | Potency, µM (titrated, usually from 102 µM), without a hit: at the highest dose activity, negative = inhibition, usual class: inhibitors | 350,000 tested, 8.8% active | AID 504332; also: % is scaled to controls: 0 for no effect and ±100 for the full control effect; nearly all actives have a fitted effect of over 75% in size
Target sequence (Q96KQ7 913-1193 limits assumed): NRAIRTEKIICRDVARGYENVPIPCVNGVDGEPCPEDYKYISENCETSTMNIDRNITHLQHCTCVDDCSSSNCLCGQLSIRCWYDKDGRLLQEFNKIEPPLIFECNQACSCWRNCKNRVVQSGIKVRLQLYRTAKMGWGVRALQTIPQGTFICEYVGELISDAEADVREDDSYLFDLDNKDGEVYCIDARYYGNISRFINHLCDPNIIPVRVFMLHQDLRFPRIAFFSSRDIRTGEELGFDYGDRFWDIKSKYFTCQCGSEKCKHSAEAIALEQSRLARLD
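G9a (20 nM) was preincubated 15 min with compound, then reacted 2 h at room temperature with 500 nM biotin-H3K9 peptide and 20 µM SAM. Monomethyl-H3K9 detected by AlphaScreen using anti-H3K9me1 antibody.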
Sfp PPTase inh: inhibitors of Bacillus subtilis Sfp phosphopantetheinyl transferase; Q9F4F7; Biochemical Sfp PPTase activity, qHTS; Potency, µM, for the others: largest response in the series, negative = inhibition, actives largely listed as inhibitors; 310,000 tested, 3.5% active;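 also: the enzyme is Sfp with the accession as filed and its product quenches rhodamine fluorescence; 0% = enzyme reaction without inhibitor and -100% = no enzyme wells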
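Reaction rates are the 30-min fluorescence difference (ex 525, em 598 nm) in wells containing 15 nM Sfp, 5 uM rhodamine-CoA and 12.5 uM BHQ-2-YbbR at pH 7.6 with 10 mM MgCl2.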
HP1b chromo inh: inhibitors of HP1-beta chromodomain binding to methylated histone tails | 390,000 tested, 0.56% active | AID 540317 | AlphaScreen HP1-beta / biotin-H3K9me3 peptide binding | P83916 | Potency, µM (titrated, usually from 114 µM), for the others: top-dose activity change, negative = inhibition, most hits filed as inhibitors; also: nearly all actives have a fitted effect of over 70% in size
Target sequence (P83916 whole entry, looked up): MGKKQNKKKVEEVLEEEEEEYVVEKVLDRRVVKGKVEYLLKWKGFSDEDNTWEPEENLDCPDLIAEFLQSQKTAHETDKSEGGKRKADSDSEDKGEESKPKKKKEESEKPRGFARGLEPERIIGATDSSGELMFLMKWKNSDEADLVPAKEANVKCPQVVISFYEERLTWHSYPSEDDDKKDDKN
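Compound inhibition of the preformed complex between 50 nM HP1-beta and 50 nM biotinylated H3K9me3 peptide was read by AlphaScreen. Buffer was PBS pH 7.4 with 0.01% Tween-20. Incubations ran 30 min at room temperature, with 10 ug/mL donor/acceptor beads.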
An asterisk follows results filed as active; ? = inconclusive; . = no result given; [ ] = remark or other dose. Sampled rows, rich in hits. Any-hit rate of the full collection: about 12%. Calls follow the shape of the dose curve; as a rule, active = well fitted curve in the direction sought with a large enough effect; inconclusive = small, poorly fitted or top-dose-only effect, or another doubt; inactive = no such curve, though single readings can be large; an effect the other way counts as inactive or inconclusive. Potency is read from the fitted curve at half-maximal effect.

SMILES | JMJD2A Tudor | BAZ2B inh | G9a block | Sfp PPTase inh | HP1b chromo inh
Cc1cc(C)n(-c2nc3ccccc3nc2Nc2cc(C(=O)O)ccc2C)n1 | 7% | 0% | 19%[59 µM] | . | 46%
CCn1cc(C(=O)N2CCN(c3cccc(C)c3)C(C)C2)c(=O)c2cc(S(=O)(=O)N3CCOCC3)ccc21 (centres undefined) | -6% | . | 3%[59 µM] | . | 26%
Cc1ccc(-n2nc3ccc(NC(=O)C(C)C)cc3n2)cc1 | -13% | ? | 13µM* | -2% | 5%
Cc1ccccc1/C=N/Nc1nc2ccccc2[nH]1 | -17% | -29% | -40% | ? | 12%
O=C1CC2(CCCC2)CC(=O)N1CCNC[C@H]1COc2ccccc2O1 | . | . | . | -4% | .
O=C1Cc2c([nH]c3ccc(Br)cc23)-c2ccccc2N1 | -12% | . | 40µM* | -28% | 32%
CCN(CC(=O)Nc1ccc(Br)cc1)CC(=O)Nc1cc(C)on1 | -5% | 14% | 79µM* | . | 21%
CCOc1ccc(N=C2NC(=O)S/C2=C\c2ccc(OC)cc2)cc1 | 28µM* | ? | ? | 10% | 0%
Cc1cccc(N2C(=O)/C(=C\c3ccc(OC(F)F)cc3)c3ccccc3C2=O)c1 | ? | ? | -14%[59 µM] | ? | -20%
COc1ccc(Cl)cc1NC(=S)NCc1ccco1 | ? | ? | 9%[59 µM] | 10% | 6%
COc1ccccc1/C=C(/C(=O)OCC(=O)Nc1ccc(N(C)C)cc1)c1ccccc1 | ? | 10µM* | 10µM* | -5% | ?
CC(Sc1nnc(NC2CC2)s1)C(=O)Nc1ccc(N2CCOCC2)cc1 (centres undefined) | -1% | -19% | 45µM* | . | 16%
CCCCOc1ccc(N2C(=O)CC(N(O)c3ccccc3)C2=O)cc1 (centres undefined) | -8% | -5% | -4% | 12% | 24%
COc1cc(CNC(=O)C2CCC(=O)N(C3CCCCCC3)C2)cc(OC)c1 (centres undefined) | -8% | 0% | 76% | 10% | 37%
CCOc1ccccc1NC(=O)c1cc(CC(C)C)oc1C | 17% | 43% | -46%[59 µM] | -7% | 79%
Cc1ccc(-c2n[nH]c(=O)c3ccccc23)cc1N | -10% | -4% | -8% | -1% | 2%
COc1cc(NCc2ccccc2)c2ncn(Cc3ccccc3)c2c1 | 25µM* | . | . | . | ?
Cc1ccccc1NC(=S)Nn1cnnc1 | -25% | ? | . | 22µM* | ?
Cc1cc2nc(-c3ccco3)cc(C(F)(F)F)n2n1 | 17% | 15% | -6%[59 µM] | -9% | 76%
CC(=O)Nc1c2c(nn1-c1ccc(C)cc1C)CSC2 | -18% | 11% | -34%[59 µM] | -28% | 33%
CCN(CC)S(=O)(=O)c1ccc(N2CC(C(=O)Nc3cccc(C(=O)NC4CC4)c3)CC2=O)cc1 (centres undefined) | -12% | . | . | . | 21%
O=C(Cn1nnc2ccccc21)c1ccccc1 | -2% | 6% | ? | 16% | 24%
CC[n+]1c(/C=C/N(C)c2ccccc2)oc2ccc(F)cc21 | 79µM* | -32% | 8.9µM* | 50µM* | -3%
COc1ccc(-c2cc(C(F)(F)F)nc(SCC(=O)Nc3sc4c(c3C#N)CCC4)n2)cc1 | -29% | 9% | 11µM* | -3% | -25%
C/C(=N\NC(=O)c1ccc(F)cc1)c1ccccn1 | 35µM* | 10µM* | ? | 9% | 30%
SMILES | JMJD2A Tudor | BAZ2B inh | G9a block | Sfp PPTase inh | HP1b chromo inh
CCN(Cc1cccs1)c1ncnc2ccc(-c3ccc4c(c3)OCO4)cc12 | -1% | . | . | . | .
CCCCC(=O)NC(=S)NNC(=O)CCc1ccccc1 | 2% | 5% | 32µM* | -28% | 38%
CCN1C(=O)/C(=C/c2ccc(C)s2)SC1=Nc1ccc(OC)cc1 | ? | ? | ? | -13% | -21%
O=[N+]([O-])c1cccc(/C=N/n2cnnc2)c1O | -16% | -7% | 15%[59 µM] | -18% | 48%
Cc1cccc(N2CCN(C(=O)c3csc4ccccc34)CC2C)c1 (centres undefined) | ? | ? | 50µM* | -18% | -17%
CCCCCNCC(=O)Nc1cccc(C(=O)Nc2cccc(C(F)(F)F)c2)c1 | 5µM* | ? | . | 32µM* | ?
Nc1ccc(N=Nc2ccccc2)c(N)n1 | -5% | ? | 11µM* | 9% | 31%
Cc1cccc(-c2nc3ccccc3c(=O)n2NC(=S)N(C)C)c1 | 89µM* | -5% | 8.9µM* | 32µM* | -47%
CN(CCNC(=O)c1ccc(/C=N/O)nc1)Cc1ccccc1 | 8.9µM* | ? | 25µM* | -9% | 4%
CCOC(=O)N1CCC(N2C(=O)c3ccccc3C2Nc2ccc(S(=O)(=O)N3CCOCC3)cc2)CC1 (centres undefined) | -7% | 1% | 45µM* | 15% | 40%
CCOC(=O)CCCNC(=O)COC(=O)c1cc(C)cc(C)c1 | 10% | 2% | 4%[59 µM] | 5% | 26%
COc1ccc(NS(=O)(=O)c2ccc(C)c(C(=O)N3CCN(Cc4cc(OC)ccc4OC)CC3)c2)cc1 | -27% | . | . | . | 34%
CCCCN1C(=O)C(=O)N(CC(=O)N2N=C3/C(=C/c4ccco4)CCCC3C2c2ccco2)C1=O (centres undefined) | ? | -33% | ? | 45µM* | -28%
COc1ccc(-n2c(CN3CCN(c4ccccn4)CC3)nc3ccc([N+](=O)[O-])cc3c2=O)c(OC)c1 | ? | ? | 32µM* | 5% | 3%
CCn1cc(CN2CCN(Cc3ccc(C)o3)C(CCO)C2)c2ccccc21 (centres undefined) | -28% | -29% | -21% | 7% | 7%
CC(C)C(NC(=O)COc1ccccc1)C(=O)O (centres undefined) | -3% | 1% | -43% | 9% | 40%
COc1cc(/C=C2/C(=O)NN(c3ccc(Cl)c(Cl)c3)C2=O)cc([N+](=O)[O-])c1O | 16µM* | 40µM* | 18µM* | 17% | ?
COc1cc2c(=O)n(Cc3ccco3)c(=O)n(CC(=O)Nc3ccc(F)cc3)c2cc1OC | -16% | -9% | -2%[59 µM] | . | 29%
CCc1ccc2nc(N(CCCN(C)C)C(=O)c3ccc(S(=O)(=O)N(C)C4CCCCC4)cc3)sc2c1 | ? | ? | ? | 45µM* | 14%
